Screening data from PubChem.
Only some compounds are listed: those with a hit (about 1.1% of all), similar ones and a draw of the others.
AMA1-RON2 inh = AMA1-RON2 (P. falciparum) interaction inhibition. Potency, µM (series often up to 58.2 µM), for the others: at the top dose activity change, negative = inhibition, hits mostly inhibitors. AlphaScreen AMA1-biotinylated RON2 peptide binding. 0.2% of 360,000 active;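 also: 0% = vehicle wells and -100% = peptide control; nearly all actives have a fitted effect of over 45% in size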
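AMA1 (3D7) with his tag at 25 nM final met compounds first, then biotinylated RON2 peptide at 25 nM; detection used donor plus acceptor beads, 10 µg/mL apiece, read by AlphaScreen after 30 min at room temperature.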
AmpC no deterg = AmpC beta-lactamase inhibition without detergent; P00811; AmpC nitrocefin hydrolysis, absorbance 480 nm, 0.0001% Triton; Potency, µM (series often up to 57.1 µM), without a hit: at the highest dose activity change, negative = inhibition, usual class: inhibitors; 0.52% of 330,000 active; AID 485341;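 also: plate controls were no compound for no effect and no enzyme for full effect; nearly all actives have a fitted effect of over 20% in size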
Target sequence (P00811 whole entry, looked up): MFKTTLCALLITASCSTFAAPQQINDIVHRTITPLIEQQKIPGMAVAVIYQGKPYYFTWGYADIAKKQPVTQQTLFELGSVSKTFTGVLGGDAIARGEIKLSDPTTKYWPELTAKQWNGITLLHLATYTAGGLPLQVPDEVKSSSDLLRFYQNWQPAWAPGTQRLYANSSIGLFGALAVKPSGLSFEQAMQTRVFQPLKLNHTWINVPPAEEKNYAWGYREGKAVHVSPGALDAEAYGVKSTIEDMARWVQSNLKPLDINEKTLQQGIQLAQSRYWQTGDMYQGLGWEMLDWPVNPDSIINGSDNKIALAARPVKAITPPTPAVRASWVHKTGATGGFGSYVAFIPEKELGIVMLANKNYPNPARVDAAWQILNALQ
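AmpC (5.3 nM in the dispensed reagent) in 20 mM phosphate pH 7.0 with 0.01% (detergent screen) or 0.0001% Triton X-100 was preincubated with compounds for 15 min at room temperature. Nitrocefin was then added from an 800 uM solution, and hydrolysis was followed at 480 nm.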
AmpC detergent = inhibitors of E. coli AmpC beta-lactamase with detergent | P00811 | AmpC hydrolysis of nitrocefin, absorbance 480 nm, 0.01% Triton | Potency, µM (series often up to 114 µM), inactives show top-dose activity change, negative = inhibition, usual class: inhibitors | 0.041% of 370,000 active | AID 485294;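 also: 0% = no-compound wells and -100% = no-enzyme wells; nearly all actives have a fitted effect of over 25% in size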
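20 mM phosphate pH 7.0 + 0.01% (detergent screen) or 0.0001% Triton X-100; 5.3 nM AmpC reagent; cpd preinc 15 min RT; nitrocefin (800 uM stock) to start; A480 q20 s × 4 min; Activity was normalised to no-enzyme and no-compound control wells.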
Giardia FBPA inh = blocks Giardia fructose-bisphosphate aldolase activity; A8B2U2; purified Giardia FBPA; Potency, µM (top dose mostly 59.6 µM), for inactives: top-dose activity, negative = inhibition, hits mostly inhibitors; 0.71% of 290,000 active; AID 2451; also: nearly all actives have a fitted effect of over 55% in size
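Giardia FBPA (40 nM reagent) was preincubated 10 min at RT with compound (up to 57.5 uM final), then substrate plus GAPDH/TPI/NAD/arsenate coupling system with diaphorase/resazurin was added; resorufin fluorescence (525/598 nm) was read after 20 min.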
Numbers without * were called inactive; u = inconclusive; x = no result given; ! = a repeat was not active. Calls follow the shape of the dose curve; as a rule, active = well fitted curve in the direction sought with a large enough effect; inconclusive = small, poorly fitted or top-dose-only effect, or another doubt; inactive = no such curve, though single readings can be large; an effect the other way counts as inactive or inconclusive. Unless noted, % is scaled to controls: 0 for no effect and ±100 for the full control effect; potency is read from the fitted curve at half-maximal effect.

SMILES	AMA1-RON2 inh	AmpC no deterg	AmpC detergent	Giardia FBPA inh
COc1cccc(Cn2nnc(C(=O)NCc3ccc4c(c3)OCO4)c2N)c1	11%	35µM*	1%	-3%
Cc1ccc2cccc(NC(=O)c3ccc(-c4cccc(Cl)c4)o3)c2n1	x	x	-10%	x
COC1=C(OC)C(=O)C(CCCCCCCCCCO)=C(C)C1=O	x	132%	5%	4.5µM*
CN1CCCN(C(=O)CC2(CC(=O)O)CCCC2)CC1	2%	-40%	28µM*	-3%
COCCn1c(SCC(=O)c2c[nH]c3ccccc23)nc2cc(C(=O)NCC(C)C)ccc2c1=O	x	x	1%	x
O=C(Nc1nc(-c2ccccc2)cs1)C1c2ccccc2Oc2ccccc21	0%	0.18µM*	5%	0%
CCOC(=O)C1CCN(C(c2ccc(C)cc2)c2sc3nc(-c4ccco4)nn3c2O)CC1 (centres undefined)	x	x	1%	x
CC(=O)Nc1ccc(S(=O)(=O)Nc2nnc(C)s2)cc1	-11%	x	x	x
COc1ccccc1NC(=O)Cn1ncc2c1-c1ccccc1OC2	0%	6.3µM*	-14%	3%
CCN(CCO)c1ccc(NC(=S)Nc2cccc(S(=O)(=O)N(C)C)c2)cc1	-7%	-22%	-9%	7.9µM*
N#CCC(=O)Nc1ccc(C(=O)OC(C(=O)Nc2cc(C(F)(F)F)ccc2Cl)c2ccccc2)cc1 (centres undefined)	-7%	7.1µM*	0%	x
O=C(NCc1ccccc1Cl)c1ccc(CS(=O)Cc2ccc(Cl)cc2)o1 (centres undefined)	-2%	78%	-4%	x
CCOc1ccc(C(=O)NCc2ccc3c(c2)CCN3C(=O)c2ccc(Cl)cc2)cc1	x	x	7%	x
CCc1ccc(N(C(=O)C(F)(F)F)C(C(=O)NC2CCCCC2)c2ccncc2)cc1 (centres undefined)	-7%	0.56µM*	0%	1%
Cc1ccc(NC(=O)C2CCN(S(=O)(=O)c3ccc(C(C)(C)C)cc3)CC2)cc1S(=O)(=O)N1CCOCC1	-4%	x	x	x
CSc1cccc(NC(=O)c2cc(S(=O)(=O)N3CCc4ccccc43)cn2C)c1	-10%	10µM*	-16%	-5%
Cc1nnc(N/N=C\c2ccc(-c3ccccc3[N+](=O)[O-])o2)n1N	-13%	-26%	-5%	1.8µM*
Cc1cccc(C(=O)OC(C)CN2C(C)CCCC2C)c1 (centres undefined)	-9%	-10%	3%	-12%
Cc1ccc(C)c(N2CCN(C(=O)Cc3ccc(NC4=NC5CS(=O)(=O)CC5S4)cc3)CC2)c1 (centres undefined)	20%	174%	-1%	-15%
Cc1ccccc1NC(=O)CN1CCN(Cc2ccccc2)CC1	16%	26%	6%	4%
CCCCNC(=O)Cn1nc(N2CCN(c3ccccc3OC)CC2)ccc1=O	x	x	1%	x
COC(=O)c1c(NC(=O)c2cc(=O)c3ccc(C)c(C)c3o2)sc2c1CCCC2	x	x	16%	x
O=C1C(NS(=O)(=O)c2cccs2)=C(N2CCN(Cc3ccccc3)CC2)C(=O)c2ccccc21	28µM*	-25%	-4%	u
CCCc1cc(=O)[nH]c(SCC(=O)Nc2nc(-c3ccccc3)cs2)n1	7%	13µM*	2%	2%
O=c1c2cn[nH]c2nc(SCc2ccccc2F)n1-c1ccc(Br)cc1	63%	11µM*	u	-2%
SMILES	AMA1-RON2 inh	AmpC no deterg	AmpC detergent	Giardia FBPA inh
Cc1cccc(N=C2NN=C(c3ccccc3F)CS2)c1C	-13%	13µM*	0%	3%
Cc1cc(C)c(NC(=O)CSc2nnc(-c3ccccn3)n2N)c(Cl)c1	18µM*	-4%	-8%	4%
CCCCC(CC)CNC(=O)CCCc1nnc2n(CCC)c(=O)c3sccc3n12 (centres undefined)	x	x	2%	x
Cc1cc(O)c(C(=O)/C=C/c2ccccc2Br)c(=O)o1	55%	13µM*	-15%	3%
CC(Sc1nc2ncc(Cl)cc2[nH]1)C(=O)Nc1ccc(C(N)=O)cc1 (centres undefined)	17%	-22%	-7%	x
O=C1C2C3C=CC(C3)C2C(=O)N1CNc1ccc(O)cc1 (centres undefined)	x	-37%	-11%	3.2µM*
COc1cccc(/C(O)=C/c2nc3ccc(C(=O)NCCc4cccc(C)c4)cc3[nH]c2=O)c1	120%	11µM*	u	6%
Cc1csc(Nc2nc(N)c(C(=O)Nc3ccccc3)o2)n1	21%	-32%	-1%	-2%
CCOc1ccc(CCNC(=O)C2=C(C)C(=O)OC23CCCCC3)cc1	x	x	17%	x
Cc1nc(N/N=C/c2ccc(O)cc2)c2cnn(-c3ccccc3)c2n1	0%	16µM*	-10%	0%
Cc1cc(Cl)c(OCCOCCN2CCC(C)CC2)c(Br)c1	2%	8%	4%	-14%
Cc1cc(C(=O)N2CCC2(C)C(=O)NCC(C)(C)C)nn1C (centres undefined)	13%	x	x	x
N#C/C(C(=O)Nc1ccc(Cl)cc1)=C(/S)Nc1ccccc1	17%	u	40µM*	-15%
